Assay results: PubChem BioAssay (NCATS)
The source made the active and inactive calls. Calls come from the whole dose curve; as a rule, active = well fitted activation curve with a large enough effect; inconclusive = small, poorly fitted or top-dose-only effect; inactive = flat fitted curve, though single readings scatter.

Assay: Confirmation and Secondary Assay for Modulators of Hemoglobin Beta Chain Splicing at IVS2 705 locus (AID 930);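 note: HeLa cells stably expressing the EGFP-705 splicing reporter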
Settings: HeLa EGFP-705 splicing reporter, GFP fluorescence, 48 h; series mostly up to 46.1 µM
How it was run: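 Stable HeLa line with EGFP disrupted by mutant beta-globin intron 2 (705). Overnight attachment, then 2 days of compound at 37C, 5% CO2. Signal: peak GFP intensity summed over objects 5-250 µm.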

Row | SMILES | outcome
1 | CN(C)CCOC(c1ccc(Cl)cc1)c1ccccn1 (configuration not stated) | inactive
2 | CCC(Cc1c(I)cc(I)c(N)c1I)C(=O)O (configuration not stated) | inactive
3 | COc1cc(N)c(Cl)cc1C(=O)NC1CCN(Cc2ccccc2)CC1 | inactive
4 | COc1cc(NS(=O)(=O)c2ccc(N)cc2)ncn1 | inactive
5 | CC(=O)NO | inactive
6 | COc1ccc(-c2cc(C(F)F)nn2-c2ccc(S(N)(=O)=O)cc2)cc1F | inactive
7 | O=C(O)CCNC(=O)c1ccccc1 | inactive
8 | Cc1ccccc1OCC(O)CO (configuration not stated) | inactive
9 | CCN1CCCC(OC(=O)C(c2ccccc2)c2ccccc2)C1 (configuration not stated) | inactive
10 | CCCc1ncc(C[n+]2ccccc2C)c(N)n1 | inactive
11 | CCN(CC)CCNc1ccc(CO)c2sc3ccccc3c(=O)c12 | inactive
12 | CC(=O)Nc1ccc(S(=O)(=O)Nc2ccc([N+](=O)[O-])cc2)cc1 | inactive
13 | CCOC(=O)[C@H](CCc1ccccc1)N[C@@H](C)C(=O)N1[C@H](C(=O)O)C[C@H]2CCCC[C@@H]21 | inactive
14 | C[N+]12CCC(CC1)C(OC(=O)C(O)(c1ccccc1)c1ccccc1)C2 (configuration not stated) | inactive
15 | O=C1C(=O)c2ccccc2C(O)=C1C1CCC(c2ccc(Cl)cc2)CC1 (configuration not stated) | inactive
16 | CCN(CC)CCOc1ccc2c(c1)C(=O)c1cc(OCCN(CC)CC)ccc1-2 | inactive

Row | SMILES | outcome
17 | Oc1c(Cl)cc(Cl)c(Cl)c1Cc1c(O)c(Cl)cc(Cl)c1Cl | inactive
18 | OCCOCCN1CCN(C2=Nc3ccccc3Sc3ccccc32)CC1 | inactive
19 | O=C1C(CCS(=O)c2ccccc2)C(=O)N(c2ccccc2)N1c1ccccc1 (configuration not stated) | inactive
20 | CC(C)NCC(O)c1ccc2ccccc2c1 (configuration not stated) | inactive
21 | Nc1ccc(S(=O)(=O)Nc2cnc3ccccc3n2)cc1 | inactive
22 | COC(=O)C(c1ccccc1Cl)N1CCc2sccc2C1 (configuration not stated) | inactive
23 | CCCCCN=C(N)N/N=C/c1c[nH]c2ccc(OC)cc12 | inactive
24 | CC(C(=O)O)c1cccc(Oc2ccccc2)c1 (configuration not stated) | inactive
25 | O=C(O)CCC(=O)Nc1ccc(S(=O)(=O)Nc2nccs2)cc1 | inactive
26 | O=C(O)P(=O)(O)O | inactive
27 | COc1cc(C(=O)NCc2ccc(OCCN(C)C)cc2)cc(OC)c1OC | inactive
28 | CNCCc1ccccn1 | inactive
29 | Cc1cc(C)cc(OCC2CNC(=O)O2)c1 (configuration not stated) | inactive
30 | Cc1cc(-c2ccccc2)nnc1NCCN1CCOCC1 | inactive
31 | CCN(CC)CCOC(=O)C(Cc1cccc2ccccc12)CC1CCCO1 (configuration not stated) | inactive
32 | CC(=O)NCCCCCC(=O)O | inactive
